Molecules are shown by their SMILES. Activity calls are given as the source filed them. The call rests on the fitted dose curve; in most records, active means well fitted curve in the direction sought with a large enough effect; inactive means no such curve, though single readings can be large or run the other way.

For ten compounds, outcome results are on record in PubChem BioAssay AID743192 (National Center for Advancing Translational Sciences (NCATS), 2013).

In this assay the target is L-lactate dehydrogenase B chain (Homo sapiens) (UniProt P07195). In words: Extended Characterization of HPGD Inhibitors: Counterscreen Against LDHB. Particulars: LDHB enzyme, diaphorase/resazurin coupled fluorescence; series mostly up to 114 µM. From the text: The central role of HPGD is to inactivate prostaglandins such as prostaglandin E2 (PGE2) or prostaglandin D2 (PGD2). These prostaglandins are involved in a number of processes, including inflammation, differentiation, and cellular signaling, which makes HPGD an important target for pharmacological intervention. A number of prostaglandins of particular biological interest have been identified as substrates of HPGD. […] Over-production of PGE2 has been reported to promote tumor-associated neovascularization, cell proliferation, and tumor growth. […] In order to further characterize the compounds, we ran them against an LDHB counterscreen. LDHA converts pyruvate to lactate while regenerating NAD+ from NADH. LDHA enzymatic activity is then coupled to the activity of diaphorase, which reversibly catalyzes the reaction of NAD+ to NADH while simultaneously reducing resazurin to the fluorescent resorufin. This change in fluorescence signal (excitation 544 nm; emission, 590 nm) was monitored using the ViewLux CCD imager (Perkin Elmer). Data were normalized against no enzyme control wells and no compound control wells. NIH Chemical Genomics Center [NCGC] NIH Molecular Libraries Probe Centers Network [MLPCN] MLPCN Grant: MH084681 Assay Submitter (PI): Structural Genomics Consortium
L-lactate dehydrogenase B chain (Homo sapiens), sequence (P07195 whole entry, looked up): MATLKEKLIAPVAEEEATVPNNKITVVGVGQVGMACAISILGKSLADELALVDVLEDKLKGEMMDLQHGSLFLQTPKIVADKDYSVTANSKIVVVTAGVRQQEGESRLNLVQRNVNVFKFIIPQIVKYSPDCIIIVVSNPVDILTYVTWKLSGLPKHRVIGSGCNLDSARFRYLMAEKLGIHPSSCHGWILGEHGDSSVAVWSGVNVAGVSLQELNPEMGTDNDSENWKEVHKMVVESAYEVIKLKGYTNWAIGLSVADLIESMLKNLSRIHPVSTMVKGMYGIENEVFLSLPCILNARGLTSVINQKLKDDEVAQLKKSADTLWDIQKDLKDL
3 uL of LDHB enzyme in assay buffer are added to plate before 23 nL of compound/control are pinned into the solution. After a 15 min incubation, 1 uL of NADH (60 uM final) and sodium pyruvate (160 uM final) are added, incubated at 8 min at RT before another 1 uL of Diaphorase / Resazurin is added. The plate is read on the ViewLux after a 10 min RT incubation
On to `Cc1ccc(-n2c(C)cc(-c3nnc4n3CCCCC4)c2C)cc1`, for which the call was inactive.
The entry for `Cc1cc(-c2nnc3n2CCCCC3)c(C)n1-c1cccc(Cl)c1` is “inactive”.
As to `Cc1cccc(-n2cnc3cc(C(=O)N4CCCC(C(F)(F)F)C4)ccc32)c1` (stereo not given), the compound was classed as inactive.
As to `Cc1cc(-c2nnc3n2CCCCC3)c(C)n1-c1cccc(C(F)(F)F)c1`, the compound was called inactive.
To `O=C(c1ccc2c(c1)ncn2-c1cccc(C(F)(F)F)c1)N1CCCCC1` belongs “inactive”; to `COc1ccc(-n2cnc3cc(C(=O)N4CCCCC4)ccc32)cc1`, “inactive”.
As for `Cc1cc(-c2nnc3n2CCCCC3)c(C)n1-c1cccc(C#N)c1`, the result was inactive.
Regarding `Cc1cccc(-n2cnc3cc(C(=O)N4CCCC(C)(C)C4)ccc32)c1`, the outcome was inactive.
Turning to `O=C(c1ccc2c(c1)ncn2-c1cccc(Cl)c1)N1CCCCC1`, the compound was classed as inactive.
In the case of `Cc1cc(-c2nnc3n2CCCCC3)c(C)n1-c1ccc(Cl)c(Cl)c1`, the result was inactive.
